Results from PubChem BioAssay AID1220 (Sanford-Burnham Center for Chemical Genomics, 2008).
In all, about 190,000 compounds went through this assay and about 1,300 (0.68%) were called active. This is one part of a sample in which actives are shown more often than they occur. Values without a mark were called inactive. No stated cut-off is given here; in the data, active means inhibition above about 50%; inactive means the rest.

target: Mannose-6-phosphate isomerase (Homo sapiens) (UniProt P34949); test: MPI inhibition at elevated mannose 6-phosphate – biochemical, fluorescence intensity, high mannose 6-phosphate, primary screen (AID 1220); conditions: recombinant PMI enzyme, coupled fluorescence intensity; at 20 µM; active compounds read high
Sequence (P34949 whole entry, looked up): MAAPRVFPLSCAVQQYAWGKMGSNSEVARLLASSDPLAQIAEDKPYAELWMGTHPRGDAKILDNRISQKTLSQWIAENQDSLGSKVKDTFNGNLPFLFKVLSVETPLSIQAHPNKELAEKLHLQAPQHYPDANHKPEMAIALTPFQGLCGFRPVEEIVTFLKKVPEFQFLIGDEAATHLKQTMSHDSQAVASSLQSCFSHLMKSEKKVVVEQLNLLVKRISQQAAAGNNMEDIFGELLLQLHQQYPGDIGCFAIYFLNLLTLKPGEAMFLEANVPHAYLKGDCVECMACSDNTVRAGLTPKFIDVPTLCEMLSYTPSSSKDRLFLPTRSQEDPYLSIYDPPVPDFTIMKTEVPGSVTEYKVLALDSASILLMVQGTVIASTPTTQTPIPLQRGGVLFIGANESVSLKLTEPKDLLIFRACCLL

Compound | inhibition
Nc1ccc(N2CCCCC2)c(Cl)c1 | 2.9%
COc1cc2c(cc1NCc1ccc3c(c1)OCO3)oc1ccccc12 | 32.3%
O=C(Nc1ccc(F)cc1)c1cccc(N2C(=O)C3C4CCC(C4)C3C2=O)c1 (stereo not drawn) | 9.3%
O=C1COc2ccc(C(=O)COC(=O)Cc3ccccc3F)cc2N1 | -2.3%
N#Cc1c2ccc(O)cc2n2ccccc12 | 62.6% (active)
CCCCc1c(C)nc2ccccc2c1SCCC#N | -31.5%
O=C(NCc1cccs1)N[C@@H](Cc1ccccc1)C(=O)O | -2.3%
CC(C)CCNc1nc(N2CCCC2)c2c(c1C#N)CCN(C)C2 | 14.4%
Cn1c(=S)n(/N=C/c2ccc3c(c2)OCO3)c2ccccc21 | -3.6%
CCOc1cc(CNc2ccc(S(N)(=O)=O)cc2)cc(Cl)c1OC | 2.7%
COc1ccccc1-c1coc2cc(OC(=O)/C=C/c3ccccc3)ccc2c1=O | 57.1% (active)
CCN(CC)CCCNC(=O)c1cn(CC)c2ccc(S(=O)(=O)N3CCc4ccccc4C3)cc2c1=O | 0%
CCc1nc2ccccc2c(C(=O)Oc2cccc3cccnc23)c1C | 7.3%
CCOC(=O)N1CCN(c2cccc(C)c2C)CC1 | -11.4%
COc1ccccc1NC(=O)/C(C#N)=C/c1cc([N+](=O)[O-])ccc1N1CCCC1 | -6.4%
CC(C)CNC(=O)CSc1nc2scc(-c3ccccc3)c2c(=O)[nH]1 | -14.2%
Cc1ccc(C)c(NC(=S)/C(=C(\[O-])c2ccc(Cl)s2)[n+]2ccccc2)c1 | 26.5%
CCOC(=O)N1CCC(N(CCN(C)C)C(=S)Nc2cccc(Cl)c2)CC1 | 10.6%
N#Cc1ccc(OCC(=O)NCC2(N3CCCCC3)CCCCC2)cc1 | -10.6%
[O-][n+]1ccc(C2CC2)cc1 | 7.7%
CCCCc1nnc(NC(=O)C2CCCO2)s1 (stereo not drawn) | 4.7%
Cc1c(Cl)cccc1NC(=O)Nc1ccc(C(N)=O)cc1 | 3.7%
Cn1c(CNc2ccccc2O)nc2ccccc21 | 61.3% (active)
CC(C)(C)c1cc(N)n(-c2ccc(C(=O)O)cc2)n1 | 52.8% (active)
Cc1ccc(S(=O)(=O)CC2CSc3nc4ccccc4n32)cc1 (stereo not drawn) | 9.4%

Compound | inhibition
Cc1cc(=O)oc(C)c1C(=O)OCC(=O)c1ccc(Cl)c(Cl)c1 | 3.4%
O=C1CN(CC(=O)Nc2cccc(Cl)c2Cl)c2ccccc2N1 | -43.6%
Cc1ccccc1N1CC(=O)N(c2ccccc2C)CC1=O | -4.3%
Cc1cc(-c2ccco2)n(-c2ccccc2)n1 | 50.5% (active)
Brc1ccc(C2=Nc3cccc4cccc(c34)N2)o1 | 12.1%
O=c1[nH]c2cc([N+](=O)[O-])c(NCCO)c([N+](=O)[O-])c2[nH]1 | 3.7%
COCCCNC(=S)Nc1ccc(C)cc1[N+](=O)[O-] | 5.7%
COc1ccccc1-n1cnnc1SCC(=O)NCC1CCCO1 (stereo not drawn) | -9.1%
N#C/C(=C\c1cc(Cl)cc(Cl)c1O)C(=O)NC1CCCCC1 | 66.7% (active)
NCCN=C1NS(=O)(=O)c2ccccc21 | 7.4%
O=C(CNC(=S)N(CCCN1CCOCC1)Cc1cccs1)N1CCCC1 | -5%
NC(=O)NNC(=S)Nc1cccc2ccccc12 | 27.8%
CC(=O)c1ccc(NC(=O)Nc2ccc([N+](=O)[O-])cc2)cc1 | -0.1%
COc1ccc(C(=O)CN(Cc2ccccc2)C2=NCCS2)cc1 | -4.2%
O=[N+]([O-])c1ccccc1-c1ccc(C(=S)N2CCCC2)o1 | 18.9%
O=C(OCCN1CCOCC1)c1cccs1 | 9%
COc1ccccc1CNC(=O)COc1ccc([N+](=O)[O-])cc1 | 2.1%
CCCC(=O)NC1=C(C#N)C2(CCCCC2)Cc2ccccc21 | -7.8%
COc1cc(/C=N/NC(=O)CN2CCOCC2)ccc1OCc1ccccc1 | -5.3%
COc1ccc(NC(=O)CSc2ncnc3c2cnn3Cc2ccccc2)cc1 | 8.2%
CCCN1CCN(c2nc3c([nH]2)c(=N)ncn3CC(O)CO)CC1 (stereo not drawn) | 2.5%
N#Cc1c(N2CCCCC2)nc(N)c2c(N)nc3c(c12)CC(CCl)O3 (stereo not drawn) | 47.3%
CCOC(=O)N1CCC(NS(=O)(=O)c2ccc3c(c2)oc(=O)n3C)CC1 | 12.9%
Fc1ccc2nc(C3CCN(Cc4nc(CC5CC5)no4)CC3)[nH]c2c1 | -5.1%
NC(=O)C1(N2CCCCC2)CCN(CC(=O)Nc2cc(Cl)ccc2Cl)CC1 | 7.2%

Compound | inhibition
CC1(c2ccc(Cl)cc2Cl)OCC(Cn2ccnc2)O1 (stereo not drawn) | 3.5%
O=C(Cc1ccc(F)cc1)N/N=C/c1ccccn1 | 16.5%
COc1ccccc1NC(=O)c1ccc(-c2ccc(Br)cc2)o1 | 7.4%
CS(=O)(=O)N1CCN(Cc2ccc([N+](=O)[O-])cc2)CC1 | 11.9%
COC(=O)c1nc2cc3c(cc2c(C)c1C(=O)OC)OCO3 | -5.6%
C=CCc1cccc(C=Nc2ccc(Br)cc2)c1O | -8.2%
Cc1nnc(Sc2cc(NCCCO)c([N+](=O)[O-])c3nonc23)s1 | 39.9%
CN(C)CCCN1C(=O)c2cccc3c(Br)ccc(c23)C1=O | 52% (active)
Cc1ccc(Cn2c(=O)sc3ccccc3c2=O)cc1 | 8%
CC1(C)CC(=O)C2=C(C1)NC(=O)CC2c1ccc(F)cc1 (stereo not drawn) | -3.1%
Cc1ccnc(N2C3CCC2CC(O)(c2ccccc2)C3)n1 (stereo not drawn) | -10.5%
O=C(Oc1c(CN2CCOCC2)cc(Cl)c2cccnc12)c1ccccc1Cl | 57.1% (active)
Cc1nc(N2CCCC2)c2ccsc2n1 | -2.9%
CCCCNC(=O)CSc1nc2ccccc2c(=O)n1C1CCCC1 | 0.1%
CCCCC/C=N\NC(=O)Cc1ccc([N+](=O)[O-])cc1 | -6.9%
CN(c1ccc(OCC(=O)OCC(=O)NC2CCCC2)cc1)S(=O)(=O)c1ccc2ccccc2c1 | 23.5%
Cc1nc(-c2ccccc2)cn(O)c1=O | 65.6% (active)
CN(C)C(=S)Nc1ccc2ccccc2c1 | 3.2%
Cc1ccccc1NC(=S)Nc1ccc2cn[nH]c2c1 | 61.3% (active)
C=CCN(CC=C)C(=S)Nc1ccc2nsnc2c1 | 55.3% (active)
Cc1ccc(C(=O)NNc2cc(N3CCCC3)nc(N3CCCC3)n2)cc1 | 51.4% (active)
CN(CC(=O)N1CCCCC1)S(=O)(=O)c1cccc2cccnc12 | 13.4%
COc1ccc(CN=CC2=C(O)CNC2=O)cc1OC | -8.2%
COc1cc(/C=N/NC(=O)C(Cc2c[nH]c3ccccc23)NC(=O)OCC(C)C)cc([N+](=O)[O-])c1O (stereo not drawn) | 6.2%
O=P(CO)(Cc1ccccc1)Cc1ccccc1 | 5%

Compound | inhibition
CCCn1c(SCC(=O)NCc2ccc(OC)cc2)n[nH]c1=O | 11.2%
Cc1cccc(C)c1OCC(=O)N/N=C/c1cc2c(cc1[N+](=O)[O-])OCO2 | -72.5%
CC(=O)N(C)C1=C(O)c2ccccc2C(=O)C1=O | 19.6%
COc1cc(/C=C(\C#N)C(=O)Nc2ccc3ccccc3c2)c([N+](=O)[O-])cc1OC | 67% (active)
Nc1ccc(-c2ccc(N)c([N+](=O)[O-])c2)cc1[N+](=O)[O-] | -2.3%
CC1=C(C(=O)OCC2CCCO2)C(c2coc3ccccc3c2=O)C2=C(CC(C)(C)CC2=O)N1 (stereo not drawn) | -4.3%
COc1ccc(N2CSC3=C(C#N)C(c4ccc(OC)c(OC)c4)CC(=O)N3C2)c(OC)c1 (stereo not drawn) | -8.6%
CC(=O)N(C(C)=O)n1c(/C=C/c2cccc([N+](=O)[O-])c2)nc2ccccc2c1=O | 15.3%
CN(C)c1ccc(/C=N/O)cc1 | 44.3%
COc1cc(/C=C/C(=O)N2CCCc3ccccc32)cc(OC)c1OC | -12.4%
COCc1ccc(O)c2ncccc12 | 22.6%
COc1cc(C(=O)Oc2cc(C)cc(C)c2)cc(OC)c1OC | 9.6%
COc1cc([C@@H]2C[C@H]3CN(c4ccccc4)C(=O)[C@]34CCCN24)cc(OC)c1OC | 3.7%
COc1nccc(Nc2ccccc2)c1C#N | -7.6%
CC(C)=C1C2C=CC1C(C(=O)Nc1cccc(C)c1)C2C(=O)O (stereo not drawn) | 0.3%
Cc1ccc(SC(C)C(=O)NCc2ccncc2)cc1 (stereo not drawn) | 11.4%
Cc1ccc(/C=C/C(=O)OCC(=O)N2CC(=O)Nc3ccccc32)o1 | 55.2% (active)
CCOC(=O)C1=C(C)N(C)C(=O)NC1c1c(C)nn(-c2ccccc2)c1C (stereo not drawn) | 1.3%
O=C(O)C1C2CCC(O2)C1C(=O)Nc1ccc(O)cc1 (stereo not drawn) | 54.4% (active)
COC(=O)c1ccc2c(c1)NC1=C(C(=O)CC(C)(C)C1)C(c1ccncc1)N2 (stereo not drawn) | 61.3% (active)
Cc1c(NC(=O)CN2c3cccc4cccc(c34)S2(=O)=O)c(=O)n(-c2ccccc2)n1C | 5%
Oc1ccc(NC(=S)Nc2ccccc2)cc1 | 16.4%
CC(C)(C)C(=O)NC(Nc1cccc2cccnc12)C(Cl)(Cl)Cl (stereo not drawn) | 60.1% (active)
